Here are results for 20 compounds from the supplement of paper PMC9492666.

For one experiment, the system named is HCC1937. Kind of experiment: relative cell viability, compound + erastin, vs DMSO (fraction of DMSO control); higher = less growth inhibition. The conditions noted are these: 72 h.
The subject of the next experiment is MDA-MB-231. The experiment is described as above. To be noted: 72 h.

Where a name gives a salt, the structure may show the parent alone.
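Further: viability read by CCK-8 kit in 96-well plates, part of a combination screen pairing lipid-metabolism-targeting compounds with erastin.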

As to `O=C(c1ccc(-c2nc3ccc(F)cc3o2)cc1)N1CCN(C(=O)C2(O)CC2)CC1` + CCOc1ccccc1-n1c(C(C)N2CCN(C(=O)COc3ccc(Cl)cc3)CC2)nc2ccccc2c1=O [erastin], the relative cell viability turned out to be 0.588 in the experiment on HCC1937 and 0.823 in the experiment on MDA-MB-231.
For `O=C(NC1CCN(CCCCC2(C(=O)NCC(F)(F)F)c3ccccc3-c3ccccc32)CC1)c1ccccc1-c1ccc(C(F)(F)F)cc1` [Lomitapide] + CCOc1ccccc1-n1c(C(C)N2CCN(C(=O)COc3ccc(Cl)cc3)CC2)nc2ccccc2c1=O [erastin], the relative cell viability in the experiment on HCC1937 is 0.201; in the experiment with MDA-MB-231, 0.436.
In the case of `COc1cc(N(C)C)cc(CN(C)CCc2ccc([N+](=O)[O-])cc2)c1O` [CDC25 Phosphatase Inhibitor I] + CCOc1ccccc1-n1c(C(C)N2CCN(C(=O)COc3ccc(Cl)cc3)CC2)nc2ccccc2c1=O [erastin], the relative cell viability in the experiment with HCC1937 amounted to 0.663; in the experiment with MDA-MB-231, 0.781.
The like results for `CCCCC[C@H](O)CC(=O)CCc1ccc(O)c(OC)c1` [6-Gingerol] + CCOc1ccccc1-n1c(C(C)N2CCN(C(=O)COc3ccc(Cl)cc3)CC2)nc2ccccc2c1=O [erastin] were, in that order, 0.444 and 0.693.
On to `COc1ccc(C2(CNC(=O)c3ccc(NC(=O)c4ccco4)cc3)CCOCC2)cc1` + CCOc1ccccc1-n1c(C(C)N2CCN(C(=O)COc3ccc(Cl)cc3)CC2)nc2ccccc2c1=O [erastin], for which the figures for the relative cell viability in the experiment on HCC1937 and with MDA-MB-231 were 0.518 and 0.728, respectively.
In the case of `O=C(NCCS(=O)(=O)c1ccc(C(F)(F)F)cn1)c1ccc(Cl)cc1` + CCOc1ccccc1-n1c(C(C)N2CCN(C(=O)COc3ccc(Cl)cc3)CC2)nc2ccccc2c1=O [erastin], the figures for the relative cell viability in the experiment on HCC1937 and with MDA-MB-231 were 0.511 and 0.503, respectively.
The like results for `CN1CCN(C(=O)C2C(C(=O)O)[C@H]3CC[C@@H]2O3)CC1` (stereo not given in full) + CCOc1ccccc1-n1c(C(C)N2CCN(C(=O)COc3ccc(Cl)cc3)CC2)nc2ccccc2c1=O [erastin] were, in that order, 0.278 and 0.394.
For `Nc1cccc(S(=O)(=O)N2CCCN(S(=O)(=O)c3ccc4c(c3)OCCO4)CC2)c1` + CCOc1ccccc1-n1c(C(C)N2CCN(C(=O)COc3ccc(Cl)cc3)CC2)nc2ccccc2c1=O [erastin], the relative cell viability in the experiment with HCC1937 came to 0.817; with MDA-MB-231 it was 0.553.
In the case of `CCCCCC=CC(=O)CCc1ccc(O)c(OC)c1` [6-Shogaol] + CCOc1ccccc1-n1c(C(C)N2CCN(C(=O)COc3ccc(Cl)cc3)CC2)nc2ccccc2c1=O [erastin], the relative cell viability with HCC1937 was determined as 0.639; in the experiment with MDA-MB-231, 0.559.
The corresponding values for `Cc1nc2c([nH]1)c(=O)n(C)c(=O)n2Cc1ccco1` [Furafylline] + CCOc1ccccc1-n1c(C(C)N2CCN(C(=O)COc3ccc(Cl)cc3)CC2)nc2ccccc2c1=O [erastin] are 0.672 and 0.767.
The like results for `COc1ccc(-c2cc(=O)c3c(O)c(OC)c(O)cc3o2)cc1OC` [Eupatilin] + CCOc1ccccc1-n1c(C(C)N2CCN(C(=O)COc3ccc(Cl)cc3)CC2)nc2ccccc2c1=O [erastin] were, in that order, 0.431 and 0.617.
The like results for `COc1ccc2c(=O)c(-c3ccccc3)coc2c1` [7-Methoxyisoflavone] + CCOc1ccccc1-n1c(C(C)N2CCN(C(=O)COc3ccc(Cl)cc3)CC2)nc2ccccc2c1=O [erastin] were, in that order, 0.443 and 0.68.
With `CC(C)=CCC[C@](C)(O[C@@H]1O[C@H](CO)[C@@H](O)[C@H](O)[C@H]1O)[C@H]1CC[C@]2(C)[C@@H]1[C@H](O)C[C@@H]1[C@@]3(C)CC[C@H](O[C@@H]4O[C@H](CO)[C@@H](O)[C@H](O)[C@H]4O[C@@H]4O[C@H](CO)[C@@H](O)[C@H](O)[C@H]4O)C(C)(C)[C@@H]3CC[C@]12C` [Ginsenoside Rd] + CCOc1ccccc1-n1c(C(C)N2CCN(C(=O)COc3ccc(Cl)cc3)CC2)nc2ccccc2c1=O [erastin], the values for the relative cell viability with HCC1937 and with MDA-MB-231 were 0.355 and 0.317, respectively.
With `O=C(CC(C(=O)O)c1c[nH]c2ccccc12)c1ccc(F)cc1F` (stereo not given) [Mitochonic acid 5] + CCOc1ccccc1-n1c(C(C)N2CCN(C(=O)COc3ccc(Cl)cc3)CC2)nc2ccccc2c1=O [erastin], the relative cell viability came out at 0.931 with HCC1937 and 1 in the experiment with MDA-MB-231.
The like results for `O=C1C=CC[C@@H]2[C@H]3CCCN4CCC[C@@H](CN12)[C@@H]34` [Sophocarpine] + CCOc1ccccc1-n1c(C(C)N2CCN(C(=O)COc3ccc(Cl)cc3)CC2)nc2ccccc2c1=O [erastin] were, in that order, 0.705 and 0.856.
Take `COc1ccc([C@@H]2OC[C@H]3[C@@H]2CO[C@@H]3c2ccc(O[C@@H]3O[C@H](CO)[C@@H](O)[C@H](O)[C@H]3O)c(OC)c2)cc1OC` [Forsythin] + CCOc1ccccc1-n1c(C(C)N2CCN(C(=O)COc3ccc(Cl)cc3)CC2)nc2ccccc2c1=O [erastin]: the relative cell viability with HCC1937 amounted to 0.718; with MDA-MB-231, 0.754.
The like results for `CN1CCN(c2ccc(/C=C(\C#N)c3ccccc3Br)cc2)CC1` [DG172 (dihydrochloride)] + CCOc1ccccc1-n1c(C(C)N2CCN(C(=O)COc3ccc(Cl)cc3)CC2)nc2ccccc2c1=O [erastin] were, in that order, 0.672 and 0.608.
On to `O=C(O)c1cccc(N=Nc2c(O)[nH]c3ccc(S(=O)(=O)NCc4ccc(F)cc4)cc23)c1` + CCOc1ccccc1-n1c(C(C)N2CCN(C(=O)COc3ccc(Cl)cc3)CC2)nc2ccccc2c1=O [erastin], for which the relative cell viability with HCC1937 stood at 0.544; in the experiment on MDA-MB-231, 0.636.
The like results for `C=C(C)[C@@H]1CC[C@]2(C)CC[C@]3(C)[C@H](CC[C@@H]4[C@@]5(C)CCC(=O)C(C)(C)[C@@H]5CC[C@]43C)[C@@H]12` + CCOc1ccccc1-n1c(C(C)N2CCN(C(=O)COc3ccc(Cl)cc3)CC2)nc2ccccc2c1=O [erastin] were, in that order, 0.608 and 0.594.
For `O=C(c1c2ccccc2cc2ccccc12)N1CCC(N2CCC[C@@H](C(=O)N3CCOCC3)C2)CC1` + CCOc1ccccc1-n1c(C(C)N2CCN(C(=O)COc3ccc(Cl)cc3)CC2)nc2ccccc2c1=O [erastin], the results for the relative cell viability with HCC1937 and in the experiment on MDA-MB-231 were 0.514 and 0.483, respectively.
